The other results are listed elsewhere or left out. A number with no mark means an inactive call. Active and inactive are the calls of the source. Rule as the data show it: active = activation above about 8.4%; inactive = the rest.

This assay deals with Galanin receptor type 2 (Homo sapiens) (UniProt O43603). Nature of the assay: GALR2 agonists, retest of hits, confirmation, cell-based (AID 864).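 Also: 0% = buffer-only vehicle wells and 100% = full reference agonist response.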 As to conditions: GALR2-expressing cells, agonist activation; at 5.6 µM; hits give high values.
Chain of Galanin receptor type 2 (Homo sapiens) (O43603 whole entry, looked up): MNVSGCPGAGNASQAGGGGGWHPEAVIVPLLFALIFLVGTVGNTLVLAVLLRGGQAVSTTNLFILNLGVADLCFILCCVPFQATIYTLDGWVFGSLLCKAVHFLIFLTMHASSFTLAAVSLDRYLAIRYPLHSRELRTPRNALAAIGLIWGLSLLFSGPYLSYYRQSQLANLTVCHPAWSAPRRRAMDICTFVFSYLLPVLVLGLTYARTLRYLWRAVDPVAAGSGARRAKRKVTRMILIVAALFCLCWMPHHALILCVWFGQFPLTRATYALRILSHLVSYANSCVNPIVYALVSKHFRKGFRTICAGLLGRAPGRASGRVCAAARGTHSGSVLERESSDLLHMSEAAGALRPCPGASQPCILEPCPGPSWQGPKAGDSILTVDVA
Regarding `O=c1oc2cc(O)ccc2cc1-c1ccc(F)cc1`, the activation was 2.23%.
Under `Cc1csc(NC(=O)c2ccc(-c3ccc(Cl)cc3Cl)o2)n1` stands -0.78%; under `OC(COc1cccc2ccccc12)CN1CCN(c2ccccn2)CC1` (stereo unspecified), -0.28%.
In the case of `C=CCn1c(Oc2ccc(C(=O)OC)cc2)nc2c1c(=O)n(C)c(=O)n2C`, the activation was 0.25%.
With `Cn1c(=O)oc2cc(S(=O)(=O)N3CCC(C(=O)Nc4ccc(OC(F)(F)F)cc4)CC3)ccc21`, the activation is 1.24%.
For `CC(=O)N(Cc1cccs1)C1CCOC(C)(C)C1` (stereo unspecified), the activation is -1%.
For the molecule `Cc1ccc(Cc2c(C)nc3nc(SCC(=O)NCCN4CCOCC4)nn3c2C)cc1`, the activation was -0.11%.
Take `CC1(C)CC(=O)C=C(NCCN2CCNCC2)C1`: the activation was -1.05%.
`COc1ccc(Nc2oc(-c3ccccc3Cl)nc2C#N)cc1`: the activation is 2%.
As for `CC/C(C)=N/Nc1nc2sc3c(c2c(=O)[nH]1)CC(C)(C)OC3`, the activation was -0.45%.
Regarding `C=CCN(CC=C)S(=O)(=O)c1ccc(C(=O)Nc2nc3c(s2)CCc2ccccc2-3)cc1`, the activation is 2.82%.
With `O=C1COc2ccc(NC(=O)N3CCN(c4ccc(F)cc4)CC3)cc2N1`, the activation was -0.98%.
For the molecule `COc1ccccc1N1N=C(c2cccs2)CC1c1ccccc1` (stereo unspecified), the activation is 6.34%.
Take `COC(=O)c1ccc(NC(=O)C(C)N2C(=O)c3ccccc3C2=O)cc1` (stereo unspecified): the activation was -0.71%.
As to `COc1cc(SC#N)ccc1N=Cc1c(C)[nH]n(-c2ccc(C)cc2)c1=O`, the activation was 7.97%.
Regarding `CCCOc1ccc(C(=O)C(CCC(CNCC)C(=O)c2ccc(OCCC)cc2)CNCC)cc1` (stereo unspecified), the activation is 16% (active).
Under `O=[N+]([O-])c1ccccc1SNc1ccccn1` stands -0.89%; under `CC(=O)Oc1ccc(C(C)=O)c2c1OCCO2`, -0.99%.
`CCOc1ccc2nc(Nc3nc4ccc(NC(C)=O)cc4s3)sc2c1`: the activation is 27.5% (active).
In the case of `Cc1ccc(CCC(=O)Nc2ncc(Cc3cc(Cl)ccc3Cl)s2)o1`, the activation was 7.28%.
Consider `Fc1ccc(N2N=C(c3cccs3)CC2c2ccco2)c(F)c1` (stereo unspecified), for which the activation was 1.22%.
For the molecule `CCOc1ccc(C(O)Cn2c(=N)n(CCN3CCCCC3)c3ccccc32)cc1` (stereo unspecified), the activation is -0.63%.
The result for `COc1ccc(C(=O)CN2C(=O)NC(C)(c3ccc(C)cc3)C2=O)cc1OC` (stereo unspecified) reads -0.91%; that for `CCN(C(=O)CSc1ncn[nH]1)c1cccc2ccccc12`, -1.13%.
`COCCN(CCOC)S(=O)(=O)c1ccc(C(=O)Nc2nc3c(s2)CCc2ccccc2-3)cc1`: the activation was 5.93%.
For the molecule `O=C(NC(=S)Nc1ccc(NC(=O)c2cccs2)cc1)c1ccc([N+](=O)[O-])cc1`, the activation was -0.89%.
